Here are results for 26 compounds from PubChem BioAssay (NCATS).

SMILES strings stand for the structures. “And” between values parts separate entries of the source, which are not always exact repeats. Equal values may be shown once. Records with an inconclusive call do not appear. A number with no mark means an inactive call. The source made the active and inactive calls. Calls come from the whole dose curve; as a rule, active = well fitted curve in the direction sought with a large enough effect; inconclusive = small, poorly fitted or top-dose-only effect, or another doubt; inactive = no such curve, though single readings can be large; an effect the other way counts as inactive or inconclusive.

Assay [1] deals with Cellular tumor antigen p53 (Homo sapiens) (UniProt P04637). Description: Primary qHTS for small molecule compounds that upregulate eGFP-tagged delta133p53alpha (in N-terminal) cells. (AID 2060322).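 For activation: cells pre-induced with doxycycline then dosed without doxycycline; series mostly up to about 56 µM; 0% = DMSO vehicle and 100% = reference activator.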 Note: nearly all actives have a fitted effect of over 75% in size. Note: potency is the fitted concentration of half-maximal effect. The settings on record: NCI-H358 eGFP-delta133p53alpha fluorescence, 24 h; activation: hits give high values. An outline of the steps:
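NCI-H358 cells pre-induced 24 h with 10 ng/ml doxycycline for eGFP-delta133p53alpha, plated dox-free and exposed 24 h at 37C to titrated compounds. Fixed, Hoechst-stained; gated GFP peak intensity by laser scanning cytometry, normalized to DMSO (0%) and 57.5 uM 5-azacytidine (100%).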
(In qHTS, concentration-response curves come from the screen itself.)

The target of assay [2] is Aldehyde dehydrogenase, mitochondrial (Homo sapiens) (UniProt P05091). Nature of the assay: qHTS for Inhibitors of the Aldehyde Dehydrogenase Family (ALDH2) Primary screen (AID 2061308).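 Note: plate controls were vehicle for no effect and reference inhibitor for full effect; nearly all actives have a fitted effect of over 55% in size.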
The target in assay [3] is Retinaldehyde dehydrogenase 3 (Homo sapiens) (UniProt P47895). Nature of the assay: qHTS for Inhibitors of the Aldehyde Dehydrogenase Family (ALDH1A3) Primary screen (AID 2061315).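 Note: plate controls were DMSO vehicle for no effect and reference inhibitor for full effect.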

Chain of Cellular tumor antigen p53 (Homo sapiens) (P04637 whole entry, looked up): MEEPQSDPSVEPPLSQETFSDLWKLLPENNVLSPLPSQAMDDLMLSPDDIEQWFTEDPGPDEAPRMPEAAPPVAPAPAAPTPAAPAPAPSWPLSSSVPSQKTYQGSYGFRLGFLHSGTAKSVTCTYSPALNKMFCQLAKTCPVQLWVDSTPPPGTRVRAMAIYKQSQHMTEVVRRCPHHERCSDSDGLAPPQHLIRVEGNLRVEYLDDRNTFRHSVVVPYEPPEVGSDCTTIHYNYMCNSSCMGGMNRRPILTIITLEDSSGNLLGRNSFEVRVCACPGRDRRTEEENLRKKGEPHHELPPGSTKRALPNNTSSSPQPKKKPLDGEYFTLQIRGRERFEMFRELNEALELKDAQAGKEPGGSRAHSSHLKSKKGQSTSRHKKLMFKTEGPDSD

Consider `C=C1C(=O)O[C@@H]2/C=C(\C)CC/C=C(\C(=O)O[C@@H]3O[C@H](CO)[C@@H](O)[C@H](O)[C@H]3O)CC[C@@H]12`, for which the activation in assay [1] was -5.36%. Moreover, the Potency entry in assay [2] and in assay [3] was “inactive” in each case.

As for `C/C(=C\CO)CC/C=C(\C)C(=O)O[C@H]1[C@H](OC2OC=C(C(=O)O)C3CCC(C)(O)C23)O[C@H](CO)[C@@H](O)[C@@H]1O` (stereo partly drawn), the activation in assay [1] was -22.3%. Moreover, the Potency entry in assay [2] and in assay [3] was “inactive” throughout.

For the compound `CC(O)/C=C/C1(O)C(C)C(O)C(O[C@@H]2O[C@H](CO)[C@@H](O)[C@H](O)[C@H]2O)CC1(C)C` (stereo partly drawn), the activation in assay [1] was -14.3%. Besides, the Potency result in assay [2] and in assay [3] was “inactive” in each case.

As for `CCOc1ccc(-n2c(C(C)N(Cc3cccnc3)C(=O)Cc3ccc(F)c(C(F)(F)F)c3)nc3ncccc3c2=O)cc1` (stereo not drawn), in assay [1], the Potency is 19 µM (active). Besides, the Potency result in assay [2] and in assay [3] was “inactive” in each case.

For `Nc1ncnc2c1c(-c1ccc(Cl)cc1)nn2-c1cccc(-c2cnnn2Cc2cccc(-c3ccccc3)c2)c1`, the activation in assay [1] is 8.04%. Also, the Potency result in assay [2] and in assay [3] was “inactive” throughout.

As for `CO[C@H]1C[C@@H]2CC[C@@H](C)[C@@](O)(O2)C(=O)C(=O)N2CCCC[C@H]2C(=O)O[C@H]([C@H](C)C[C@H]2CC[C@@H](OP(C)(C)=O)[C@H](OC)C2)CC(=O)[C@H](C)/C=C(\C)[C@@H](O)[C@@H](OC)C(=O)[C@H](C)C[C@H](C)/C=C/C=C/C=C/1C`, the activation in assay [1] was 11%. For the same compound, the Potency entry in assay [2] and in assay [3] was “inactive” in each case.

With `CC(=O)N1CCN(C(=O)Cc2ccc(Nc3ncc(F)c(Nc4ccc(C(=O)Nc5ccccc5Cl)cc4)n3)cc2)CC1`, the Potency in assay [1] is 13.5 µM (active). Also, the Potency entry in assay [2] and in assay [3] was “inactive” throughout.

For `O=C(OCCOCCO)c1ccccc1Nc1cccc(C(F)(F)F)c1`, the activation in assay [1] is -13% and -1.67%. Besides, the Potency result in assay [2] and in assay [3] was “inactive” throughout.

`C=C[C@@](C)(O)CC/C=C(\C)C(=O)O[C@@H]1[C@@H]2O[C@]2(C)[C@H]2[C@H](O[C@@H]3O[C@H](CO)[C@@H](O)[C@H](O)[C@H]3O)OC=C[C@@]12O`: in assay [1], the activation is -3.57%. Further, the Potency entry in assay [2] and in assay [3] was “inactive” throughout.

Regarding `C=C1C(=O)OC2/C=C(\C)CC/C=C(\C)CC(OC(C)=O)C12` (stereo not drawn), in assay [1], the Potency is 26.9 µM (active). Also, the Potency entry in assay [2] and in assay [3] was “inactive” throughout.

Consider `C/C=C/C=C/C=C/C(=O)O[C@@H]1[C@@H](OC)C2=C(C(=O)N(C(CCC(=O)O)C(=O)O)C2)[C@@]2(C)CCCC(C)(C)[C@H]12` (stereo partly drawn), for which, in assay [1], the activation is -27.5%. Besides, the Potency result in assay [2] and in assay [3] was “inactive” in each case.

Turning to `C[C@H](CCC(=O)O)[C@H]1CC[C@H]2[C@@H]3C[C@H](O)[C@@H]4C[C@H](O)CC[C@]4(C)[C@H]3CC[C@]12C`, the activation in assay [1] was 1%. Also, the Potency result in assay [2] and in assay [3] was “inactive” throughout.

Turning to `N#Cc1ccc(N2N=C3c4ccc(C(=O)O)cc4CC[C@@H]3[C@@H]2C2CCCC2)cc1Cl`, in assay [1], the activation is -25%. The Potency result in assay [2] and in assay [3] was “inactive” each time.

`C=C1Cc2c(Cl)cc3[nH]c4c5c3c2[C@@]2(O)[C@@H]1C[C@@H]2C(C)(C)O[C@H]5C1CC[C@@]2(O)[C@@]35O[C@@H]3[C@H]3OC(C)(C)[C@H]3O[C@H]5CC[C@]2(C)[C@@]41C` (stereo partly drawn): the activation in assay [1] is -14.5%. The Potency entry in assay [2] and in assay [3] was “inactive” throughout.

With `C=C1C(=O)O[C@@H]2[C@H]1CCC(C)=C(CCC(=O)O)[C@@]2(C)O`, the activation in assay [1] is -18.3%. In addition, the Potency result in assay [2] and in assay [3] was “inactive” throughout.

Turning to `COc1ccc([C@H]2Cc3cccc(O)c3C(=O)O2)cc1`, the activation in assay [1] is 3.05%. The Potency entry in assay [2] and in assay [3] was “inactive” in each case.

Take `COC1=CC(=O)O[C@@H](CCc2ccccc2)[C@@H]1O`: in assay [1], the activation is -13%. Also, the Potency entry in assay [2] and in assay [3] was “inactive” in each case.

As to `C=CC1(C)CC(OC(=O)/C(C)=C\COC(C)=O)C(C(=C)C(=O)O)C(O)C1C(=C)CO` (stereo not drawn), the activation in assay [1] was 0%. Also, the Potency entry in assay [2] and in assay [3] was “inactive” throughout.

For `CC(=O)C1=CCC2C3CC=C4CC(O)CC(O)C4(C)C3C(O)CC12C` (stereo not drawn), the activation in assay [1] is 6.11%. The Potency entry in assay [2] and in assay [3] was “inactive” each time.

Regarding `Cc1cc(N2CCCCC2)nc2ccccc12`, the activation in assay [1] was 13.7%. Besides, the Potency entry in assay [2] and in assay [3] was “inactive” throughout.

As for `OC[C@@]1(O)CO[C@H](OC[C@H]2O[C@@H](OCCc3ccccc3)[C@H](O)[C@@H](O)[C@@H]2O)[C@@H]1O`, the activation in assay [1] was -10.7%. In addition, the Potency result in assay [2] and in assay [3] was “inactive” throughout.

`CCC1CC2C(C)=CC3CCCCC3C2(C)C2(OC(=O)C(C)(O)OC2=O)O1` (stereo not drawn): the activation in assay [1] is -16%. Further, the Potency result in assay [2] and in assay [3] was “inactive” throughout.

Take `CCCC(=O)O[C@@H]1[C@@H]2[C@@H](OC(C)=O)[C@]3(C)C(=O)[C@H]4[C@@H](OC(C)=O)C(C)(C)C[C@H]4[C@]3(C)C(=O)[C@@]2(OC(C)=O)C[C@@H]1C`: in assay [1], the activation is -10.7%. Further, the Potency entry in assay [2] and in assay [3] was “inactive” each time.

With `O=C(OCc1ccccc1O[C@@H]1O[C@H](CO)[C@@H](O)[C@H](O)[C@H]1O)C1(O)C=CCCC1O` (stereo partly drawn), the activation in assay [1] is -2.29%. Also, the Potency entry in assay [2] and in assay [3] was “inactive” each time.

Regarding `CC(=O)OC(C)(C)/C=C/C(=O)C(C)(O)C1C(O)CC2(C)C3CC=C(C(C)(C)C(=O)O)C(CC(=O)O)C3(C)C(=O)CC12C` (stereo not drawn), the activation in assay [1] is -3.82%. Moreover, the Potency entry in assay [2] and in assay [3] was “inactive” each time.

For the compound `CC(=O)N1c2ccccc2C2(O)CC3C(=O)NC(CC(C)C)C(=O)N3C12` (stereo not drawn), the activation in assay [1] was -32.8%. In addition, the Potency entry in assay [2] and in assay [3] was “inactive” throughout.
